Experimental data as given in PubChem BioAssay.
Active and inactive are the calls of the source. Unless noted, how the calls were made is not given here.

Legend:
[1] = system: Wnt5a (protein binding on small-molecule microarray); assay: Wnt5a binders on small-molecule microarray, primary screen, biophysical, 635/667 nm fluorescence (AID 1142); conditions: 635 nm fluorescence, higher = more signal;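 further: fluorescence read at 667 nm with signal to noise per printed feature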
[2] = cell viability in Huh7 cells, primary screen, cytotoxicity control for HCV replication inhibitor project, CellTiter-Glo luminescence, basal, 48 h (AID 1143); conditions: Huh7 HCV replicon, higher = more signal, called active from +8 up or from −8 down;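 further: Huh7 hepatoma cells carrying a hepatitis C replication reporter with no stimulus; test concentration not given here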
[3] = P. aeruginosa biofilm formation inhibitors, primary screen, PAO1 strain, BacTiter-Glo luminescence, LB-PBS (AID 1144); conditions: 12 h, higher = more signal
[4] = CREB reporter modulators without forskolin, primary screen, cell-based, PC12, CRE-LacZ reporter, unstimulated (AID 1145); conditions: no forskolin, luminescence, 4.5 h, higher = more signal, called active from +8 up or from −8 down
[5] = CREB reporter modulators under forskolin, primary screen, cell-based, PC12, CRE-LacZ reporter, forskolin-stimulated (AID 1146); conditions: luminescence, 4.5 h, higher = more signal, called active from +8 up or from −8 down;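 further: PC12 cells with 6xCRE LacZ reporter stimulated by forskolin 10 µM; beta-galactosidase reporter signal reflecting CREB driven transcription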
[6] = biological target: Streptavidin (Streptomyces avidinii) (UniProt P22629); assay: streptavidin binders on small-molecule microarray, primary screen, artefact control for SMM compound annotation, biophysical, 635/667 nm fluorescence (AID 1147); conditions: streptavidin binding, higher = more signal;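 further: signal reflects streptavidin binding to arrayed compounds as a control protein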
[7] = small-molecule binders of probe aInhba, primary screen, biochemical, small-molecule microarray, 635/667 nm fluorescence (AID 1148); conditions: higher = more signal;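 further: score merges 667nm spot fluorescence with signal-to-noise for antibody binding to printed compounds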
Torsin-1A (Homo sapiens) [8] = biological target: Torsin-1A (Homo sapiens) (UniProt O14656); assay: torsin A binders from cell lysate, primary screen, small-molecule microarray, wild-type, 635/667 nm (AID 1149); conditions: COS7 hTOR1A-WT lysate, 635 nm fluorescence, higher = more signal
Torsin-1A (Homo sapiens) [9] = biological target: Torsin-1A (Homo sapiens) (UniProt O14656); assay: small-molecule binders of mutant TOR1A in lysate, primary screen, cell lysate, small-molecule microarray, COS7 lysate, 635/667 nm fluorescence (AID 1150); conditions: COS7 hTOR1A mutant lysate, 635 nm fluorescence, higher = more signal;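 further: score pools 667 nm emission and signal to noise measuring lysate protein binding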
[10] = system: Sonic hedgehog protein (Shh); assay: small-molecule binders of Shh protein, primary screen, biochemical, small-molecule microarray, 635/667 nm fluorescence (AID 1151); conditions: small-molecule microarray binding, 635 nm fluorescence; higher = more signal;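 further: Shh protein binding to compounds spotted on small-molecule microarray slides; score combines spot fluorescence intensity with signal-to-noise across triplicate slides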

Sequence of Torsin-1A (Homo sapiens) (O14656 whole entry, looked up): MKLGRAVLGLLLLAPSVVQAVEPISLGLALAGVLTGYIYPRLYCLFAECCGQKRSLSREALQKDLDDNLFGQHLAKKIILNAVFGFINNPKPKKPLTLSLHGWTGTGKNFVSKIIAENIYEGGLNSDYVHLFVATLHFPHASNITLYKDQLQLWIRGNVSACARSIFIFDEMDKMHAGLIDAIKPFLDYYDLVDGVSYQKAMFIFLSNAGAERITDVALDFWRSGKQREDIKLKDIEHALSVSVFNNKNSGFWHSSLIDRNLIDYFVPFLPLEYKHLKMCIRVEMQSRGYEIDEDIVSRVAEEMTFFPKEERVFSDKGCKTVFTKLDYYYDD
Sequence of Streptavidin (Streptomyces avidinii) (P22629 whole entry, looked up): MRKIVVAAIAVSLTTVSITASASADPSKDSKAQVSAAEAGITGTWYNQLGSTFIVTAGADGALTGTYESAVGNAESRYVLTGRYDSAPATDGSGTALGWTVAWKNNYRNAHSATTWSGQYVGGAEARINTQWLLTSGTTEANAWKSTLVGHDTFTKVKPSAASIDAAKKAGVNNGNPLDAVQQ

SMILES	composite z-score [1]	z-score [2]	z-score [3]	z-score [4]	z-score [5]	composite z-score [6]	composite z-score [7]	composite z-score (Torsin-1A (Homo sapiens) [8])	composite z-score (Torsin-1A (Homo sapiens) [9])	composite z-score [10]
Cc1ccc(S[C@]2(C(=O)NCC(C)C)CC(=O)N(Cc3ccccc3Cl)[C@@H]2c2ccc(CO)cc2)cc1	-0.343	0.554 (inactive)	1.15 (inactive)	0.118 (inactive)	-0.227 (inactive)	-1.67	-0.331	-0.326	0.961	-1.18
CC(C)C[C@@H]1NC(=O)[C@@H]2C[C@H](C(=O)NCCCCCC[N+](C)(C)C)[C@H](c3ccc(O)cc3)N2C1=O	0.0505	0.0436 (inactive)	-0.555 (inactive)	-0.532 (inactive)	0.0161 (inactive)	0.313	-0.0448	1.08	0.767	2.03
NC(=O)NCC#Cc1ccc2c(c1)[C@]1(C(=O)N2)[C@H](C(=O)NC[C@H](O)c2ccccc2)[C@H]2C(=O)O[C@H](c3ccccc3)[C@H](c3ccccc3)N2[C@@H]1c1ccc(O)cc1	0.545	0.525 (inactive)	-0.846 (inactive)	-0.465 (inactive)	-0.467 (inactive)	1.34	0.529	0.325	0.816	1.02
C=CC(=C)C1=CCO[C@@H]1[C@H]1CCCN1S(=O)(=O)c1ccccc1[N+](=O)[O-]	0.224	-0.169 (inactive)	-0.484 (inactive)	0.124 (inactive)	0.619 (inactive)	0.909	-0.0221	0.343	0.136	1.84
Cc1cc(C)c(C(O)C2C=CC3C(=O)N(c4ccccc4)C(=O)C3N2Nc2ccc(C#N)cc2)c(C)c1 (stereo not given)	0.461	0.287 (inactive)	-1.36 (inactive)	0.246 (inactive)	1.19 (inactive)	2	0.427	0.221	1.51	-0.438
O=C1OCCC=C[C@H]2OC34C=CCN(Cc5ccccc5)C(=O)[C@H]3N(CCCCCCO)C(=O)[C@@H]4C12 (stereo not given in full)	-0.751	0.404 (inactive)	-0.616 (inactive)	-0.761 (inactive)	-0.395 (inactive)	-0.887	-0.441	-1.92	-1.4	0.628
CC(C)N1C(=O)c2ccccc2[C@@H](C(=O)NCCCN(C)C)[C@@H]1c1ccc(CO)cc1	-0.0882	-0.921 (inactive)	-0.282 (inactive)	-0.116 (inactive)	-0.0135 (inactive)	-0.418	0.0633	-0.0795	-0.0729	-0.589
COc1ccc(CCNC(=O)[C@@H]2c3ccccc3C(=O)N(Cc3ccc(OC(F)(F)F)cc3)[C@H]2c2ccc(CO)cc2)cc1	0.446	-2.71 (inactive)	-0.676 (inactive)	-0.475 (inactive)	-0.206 (inactive)	-0.0886	-0.0465	-0.271	0.366	-0.144
CCCCC(CC)C(O)C1C=CC2C(=O)N(c3ccccc3)C(=O)C2N1Nc1ccccc1 (stereo not given)	0.0653	-2.93 (inactive)	-0.569 (inactive)	0.253 (inactive)	0.011 (inactive)	0.948	0.103	-0.311	0.178	-0.751
COc1ccc(C(O)C2C=CC3C(=O)NC(=O)C3N2Nc2ccccn2)cc1OCc1ccccc1 (stereo not given)	-0.125	0.716 (inactive)	-0.484 (inactive)	0.629 (inactive)	0.124 (inactive)	0.428	-0.0256	-0.209	0.435	0.0157
COC(=O)[C@@]1(Cc2ccc(OC)cc2)[C@H]2c3cc(C(=O)N(C)C)n(Cc4c(OC)[nH]cc(C)c4=O)c3C[C@H]2CN1C(=O)c1ccccc1	-0.0522	-0.857 (inactive)	0.0281 (inactive)	-0.185 (inactive)	0.69 (inactive)	-0.0748	0.0882	0.0857	1.16	-1.1
C=CCN1C(=O)[C@]2(O[C@H](CCO)[C@@H]([Si](C)(C)c3ccc(OC)cc3)[C@@H]2C)c2cc(NC(=O)[C@H](C)O)ccc21	0.276	-6.12 (inactive)	1.01 (inactive)	6.89 (inactive)	-0.144 (inactive)	0.553	0.339	0.725	0.499	1.34
COc1ccc(C(=O)Nc2cccc(CN3C(=O)[C@]4(O[C@H](CC(=O)N5CCC[C@H]5CO)[C@@H]([Si](C)(C)c5ccc(OC)cc5)[C@@H]4C)c4ccccc43)c2)cc1	0.278	-5.56 (inactive)	1.16 (inactive)	0.105 (inactive)	-0.748 (inactive)	-0.349	-0.15	0.421	0.812	1.79
COc1cc2c(cc1O)C(C)N(Cc1cccc(OC(F)(F)F)c1)CC2 (stereo not given)	0.475	-0.842 (inactive)	-0.334 (inactive)	0.506 (inactive)	1.66 (inactive)	0.395	0.0528	1.7	1.91	0.204
O=C1O[C@H](c2ccccc2)[C@H](c2ccccc2)N2[C@H]1[C@@H](C(=O)O)[C@]1(C(=O)Nc3ccc(C#CC4=CCCCC4)cc31)[C@H]2c1ccc(OCCO)cc1	1.04	-1.89 (inactive)	-1.37 (inactive)	0.0816 (inactive)	3.42 (inactive)	1.22	0.201	0.586	1.16	1.09
Cc1ccc(S[C@]2(C(=O)NCc3ccccc3)CC(=O)N(Cc3ccccc3)[C@@H]2c2ccc(CO)cc2)cc1	-0.202	-0.618 (inactive)	0.395 (inactive)	-0.735 (inactive)	-0.26 (inactive)	-0.926	-0.0719	-0.499	0.248	-0.242
CC(C)=CCCC(C)=CC(O)C1C=CC2C(=O)N(c3ccccc3)C(=O)C2N1Nc1ccccc1 (stereo not given)	0.744	0.311 (inactive)	-0.786 (inactive)	0.819 (inactive)	1.7 (inactive)	2.04	0.596	0.0777	0.253	0.0068
C=C(COC)C(=O)CC[C@H](OC(C)=O)c1cccc(OCCO)c1	0.145	-3.15 (inactive)	0.198 (inactive)	0.942 (inactive)	0.203 (inactive)	-1.1	-0.142	0.315	0.142	0.9
CCOC(=O)C1=CC[C@@H](c2ccccc2)N(S(=O)(=O)c2ccc(C)cc2)[C@H]1C(=O)OCC	0.3	-4.23 (inactive)	1.43 (inactive)	-0.415 (inactive)	-0.76 (inactive)	0.491	0.421	0.59	0.523	-0.189
O=C1OCCC=C[C@H]2OC34C=CCN(Cc5ccccc5)C(=O)[C@H]3N(CCCCCO)C(=O)[C@@H]4C12 (stereo not given in full)	-0.733	0.409 (inactive)	-1.86 (inactive)	-0.216 (inactive)	-0.732 (inactive)	-0.636	-0.128	2.82	2.07	-0.211
COCCOC(=O)N1C(=O)[C@@]2(c3ccccc31)[C@H](c1ccc(O)cc1)N1[C@H](c3ccccc3)[C@H](c3ccccc3)OC(=O)[C@H]1[C@@H]2C(=O)N1CCc2cc(OC)c(OC)cc2C1	0.633	-3.64 (inactive)	-1.29 (inactive)	0.0776 (inactive)	-0.654 (inactive)	-0.162	0.223	0.419	0.697	2.1
CCCC[C@H]1OB(O)C[C@H]2C1=C(C)C[C@H]1C(=O)N(Cc3ccccc3)C(=O)[C@H]12	0.34	0.342 (inactive)	0.464 (inactive)	-0.23 (inactive)	-0.155 (inactive)	-0.0276	-0.122	0.358	0.528	1.01
O=C1C[C@@](C(=O)NC2CC2)(c2ccc([N+](=O)[O-])cc2)[C@@H](c2ccc(CO)cc2)N1CC12CC3CC(CC(C3)C1)C2	0.382	-4.42 (inactive)	-0.752 (inactive)	-0.529 (inactive)	-1.12 (inactive)	0.465	-0.0736	0.477	-0.176	0.777
COCCOC(=O)N1C(=O)[C@@]2(c3ccccc31)[C@H](C(=O)NC[C@H](O)c1ccccc1)[C@H]1C(=O)O[C@H](c3ccccc3)[C@H](c3ccccc3)N1[C@@H]2c1ccc(OCCO)cc1	0.788	-3.37 (inactive)	-1.46 (inactive)	-1.83 (inactive)	-0.686 (inactive)	0.168	0.0588	0.646	0.857	2.29
CC(C)C[C@@H]1NC(=O)[C@H]2C[C@@H](C(=O)NCCCCCCNC(=O)CS)[C@@H](c3cccc(OCCO)c3)N2C1=O	1.35	0.263 (inactive)	-0.436 (inactive)	-1.49 (inactive)	-1.47 (inactive)	0.357	0.0574	1.53	1.67	2.13
COc1cc2c(cc1OC)CN(C(=O)[C@@H]1[C@H]3C(=O)O[C@H](c4ccccc4)[C@H](c4ccccc4)N3[C@H](c3ccccc3OCCO)[C@@]13C(=O)Nc1ccc(C#CCNC(N)=O)cc13)CC2	0.38	-2 (inactive)	-0.105 (inactive)	-0.168 (inactive)	-0.0826 (inactive)	0.684	0.32	0.593	0.812	1.38
COC(=O)c1ccc(C23CC2(C(NP(=O)(c2ccccc2)c2ccccc2)c2ccccc2)C3)cc1 (stereo not given)	0.211	-2.07 (inactive)	0.523 (inactive)	-1.14 (inactive)	-0.0812 (inactive)	1.7	0.178	0.862	1.64	-0.803
CN(C)CCCCCCNC(=O)[C@H]1C[C@H]2C(=O)N[C@@H](CCCCN)C(=O)N2[C@H]1c1ccc(O)cc1	1.79	0.253 (inactive)	-0.26 (inactive)	0.0124 (inactive)	0.737 (inactive)	2.68	1.39	3.35	3.24	2.05
